The list shows a part of the results. Unmarked numbers belong to inactive results. Calls of active or inactive are those of the source. Rule as the data show it: active = max delta Tm above about 0.48 degrees C; inactive = the rest.

The experiment deals with Kelch-like ECH-associated protein 1 (Homo sapiens) (UniProt Q14145). As to the kind of experiment: Tm shift of Keap1 Kelch upon compound binding – biophysical, thermal shift, RT-PCR instrument, cherry-pick, dose response (AID 651823). The following applies: active compounds read high; at 50 µM unless noted.
Kelch-like ECH-associated protein 1 (Homo sapiens), sequence (Q14145 whole entry, looked up): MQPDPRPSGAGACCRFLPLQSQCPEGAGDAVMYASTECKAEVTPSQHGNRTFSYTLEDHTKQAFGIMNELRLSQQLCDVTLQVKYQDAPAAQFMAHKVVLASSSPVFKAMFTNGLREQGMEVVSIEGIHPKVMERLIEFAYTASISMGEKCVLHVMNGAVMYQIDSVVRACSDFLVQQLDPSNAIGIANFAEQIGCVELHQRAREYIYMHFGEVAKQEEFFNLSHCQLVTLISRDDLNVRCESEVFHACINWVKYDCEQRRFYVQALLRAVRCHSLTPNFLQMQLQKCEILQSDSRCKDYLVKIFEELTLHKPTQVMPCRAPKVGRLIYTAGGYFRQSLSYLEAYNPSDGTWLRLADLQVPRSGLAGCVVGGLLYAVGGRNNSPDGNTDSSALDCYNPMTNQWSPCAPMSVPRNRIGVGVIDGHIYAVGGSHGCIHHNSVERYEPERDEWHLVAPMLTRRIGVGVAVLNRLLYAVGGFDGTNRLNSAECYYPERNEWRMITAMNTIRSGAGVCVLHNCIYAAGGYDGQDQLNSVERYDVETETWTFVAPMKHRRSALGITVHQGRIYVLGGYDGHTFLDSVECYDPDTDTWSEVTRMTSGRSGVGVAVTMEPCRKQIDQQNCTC
For the compound `O=C(NCCOCc1ccc(Cl)cc1)c1ncn[nH]1`, the max delta Tm is -0.19 °C.
The result for `O=C(O)CC(Cn1cnnn1)c1ccccc1` (centres undefined) reads -0.14 °C [at 3 µM]; that for `O=C(Nc1ccccn1)C1CCN(S(=O)(=O)c2ccc3c(c2)OCCO3)CC1`, -0.17 °C [at 0.38 µM].
The result for `CC1(C)CC(=O)C(N=Nc2c(F)cccc2F)=C(O)C1` reads -0.12 °C [at 6 µM]; that for `CCCC(=O)Nc1ccc(C(=O)NCCCn2ccnc2)cc1`, -0.11 °C.
For `CCCC1OC23CCCCC2C(C#N)(C#N)C1(C#N)C(=N)O3` (centres undefined), the max delta Tm was -0.1 °C [at 0.38 µM].
In the case of `Nc1ccc2nc3c(=O)[nH]c(=S)[nH]c3nc2c1`, the max delta Tm is 0.14 °C.
On to `COc1cc(OC)c(S(=O)(=O)Nc2ccccc2C(=O)O)cc1S(=O)(=O)Nc1ccccc1C(=O)O`, for which the max delta Tm is 0.77 °C (active).
The result for `O=C1CC(Cc2ccc(Cl)cc2)C(=O)N1c1cc(Cl)ccn1` (centres undefined) reads -0.06 °C [at 0.38 µM]; that for `COc1ccc(C2c3ccc(O)cc3Oc3ncn(CCCO)c(=N)c32)cc1OC` (centres undefined), -0.15 °C [at 6 µM]; that for `CN1C(=O)c2cccc3c(N)ccc(c23)C1=O`, 0 °C [at 26 µM].
Regarding `Cc1cccc(NS(=O)(=O)c2ccc(C)c(C(=O)NCC(c3ccccc3)N(C)C)c2)c1` (centres undefined), the max delta Tm is -0.11 °C [at 0.8 µM].
Turning to `COC(=O)C[n+]1cccc2ccccc21`, the max delta Tm is -0.13 °C.
For the compound `COc1ccc(Nc2nc(-c3cccnc3)nc3ccccc23)cn1`, the max delta Tm is -0.21 °C [at 1.6 µM].

The record behind these values is PubChem BioAssay AID651823 (Broad Institute, 2012).
